HT1080 IDH1KD tx – toxicity to HT-1080 IDH1 knockdown cells (counter line). HT-1080 IDH1 knockdown viability, ATP luminescence, 48 h. Potency, µM (series often up to 46.1 µM), for inactives: top-dose activity, negative = toxicity, usual class: cytotoxic. actives 2% (n = 360,000);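 note: 0% = DMSO wells and -100% = cell-free medium wells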
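After a 2 h attachment period, IDH1KD HT-1080 cells took pin-transferred compound for 48 h at 37 °C; ATP-based luminescence after 10 min room-temperature reagent incubation reported viability.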
KB-V1 MDR tox – KB-V1 MDR subline cytotoxicity. KB-V1 MDR cells viability, CellTiter-Glo, 72 h. actives 3.4% (n = 400,000). Potency, µM (highest dose often 46.1 µM), usual class: cytotoxic; note: nearly all actives have a fitted effect of over 60% in size
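Potencies derive from concentration-effect curves fitted to normalized luminescence (CellTiter-Glo) of KB-V1 cells treated for 72 h at 37 degrees C in phenol-red-free DMEM containing 10% FBS.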
KB-3-1 tox – KB-3-1 parental cell cytotoxicity; KB-3-1 viability, CellTiter-Glo ATP luminescence, 72 h; Potency, µM (titrated, usually from 46.1 µM), hits mostly cytotoxic; actives 1.4% (n = 400,000); note: nearly all actives have a fitted effect of over 60% in size
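Using CellTiter-Glo luminescence, growth of non-resistant KB-3-1 adenocarcinoma cells is assessed 72 h after pin-tool compound addition at 37 °C. Normalized responses across the concentration series yield fitted curves.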
DT40 TDP1 CPT – growth inhibition of DT40 Tdp1-/-;hTDP1 cells with camptothecin (screen for TDP1 inhibitors). chicken DT40 Tdp1-/-;hTDP1 cells + 20 nM CPT, ATP luminescence, 48 h. Potency, µM (series often up to 46.2 µM), inactives show top-dose activity change, negative = growth inhibition, hits mostly inhibitors. actives 12% (n = 420,000); note: nearly all actives have a fitted effect of over 55% in size
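Chicken DT40 Tdp1-/- cells stably complemented with human TDP1 were seeded at 400 cells/well in medium containing 20 nM camptothecin, exposed to pin-transferred compounds, and grown at 37 °C for at least 48 hr. Viability was read as ATP luminescence.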
HT1080NT lethal – kills 2HG-producing HT-1080-NT fibrosarcoma cells; actives 1.6% (n = 360,000); HT-1080-NT fibrosarcoma viability, CellTiter-Glo ATP luminescence, 48 h; Potency, µM (titrated, usually from 46.1 µM), for inactives: at the top dose activity, negative = less viability, hits mostly cytotoxic; AID 686970;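 note: NT is the 2HG producing partner of a matched IDH1 knockdown line; 0% = DMSO-treated cells and -100% = media-only wells without cells; nearly all actives have a fitted effect of over 55% in size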
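Fibrosarcoma NT cells, 750 per well in 5% FBS RPMI, were exposed to compound for 48 hours. Viability: CellTiter-Glo luminescence.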
DT40 TDP1 no CPT – qHTS for Inhibitors of human tyrosyl-DNA phosphodiesterase 1 (TDP1): qHTS in cells in absence of CPT. actives 15% (n = 420,000). Potency, µM (doses to about 46.2 µM), without a hit: top-dose activity change, negative = growth inhibition, hits mostly inhibitors. DT40 Tdp1-/- hTDP1 cells, no CPT, ATP luminescence, 48 h. AID 686978, 2013; note: nearly all actives have a fitted effect of over 55% in size
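Seeded 400 DT40-hTDP1 cells/well (vehicle DMSO, no 20 nM CPT); pinned compounds; ≥48 hr at 37 °C; CellTiter-Glo luminescence as viability measure.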
Numbers without * were called inactive; i = inactive; ? = inconclusive; . = no result shown; [ ] = remark or other dose. In the library only some 19% were active in any assay of this set; here they are far more common. Calls come from the whole dose curve; as a rule, active = well fitted curve in the direction sought with a large enough effect; inconclusive = small, poorly fitted or top-dose-only effect, or another doubt; inactive = no such curve, though single readings can be large; an effect the other way counts as inactive or inconclusive. Unless noted, % is set by controls: 0 for no effect and ±100 for the full control effect; potency is the fitted concentration of half-maximal effect.

SMILES | HT1080 IDH1KD tx | KB-V1 MDR tox | KB-3-1 tox | DT40 TDP1 CPT | HT1080NT lethal | DT40 TDP1 no CPT
O=C(Nc1nc(-c2ccccc2)cs1)c1ccco1 | 2% | i | i | ? | 6% | ?
Cc1c(-c2ccccc2)nc2ccccc2c1C(=O)Oc1ccc([N+](=O)[O-])cc1 | 6% | i | i | 8.2µM* | 14% | 5.8µM*
CC1(C(=O)NS(=O)(=O)c2ccc(F)cc2F)CCN1C(=O)CCc1ccccc1 (stereo not drawn) | 8% | i | i | -3% | 4% | 0%
Cc1cc(C)c(NC(=O)c2ccccc2CCc2ccccc2)c(C)c1 | ? | i | i | 18µM* | -3% | ?
CN(C)CCNC(=O)c1cccc(-c2cnc3c(NC=O)cc(-c4ccc(S(C)(=O)=O)cc4)cn23)c1 | 2% | i | i | 8% | 5% | 7%
COc1ccccc1N1CCN(C(=O)CCNS(=O)(=O)c2ccc3c(c2)CCN3C(=O)C2CC2)CC1 | . | i | i | 16µM* | . | 23µM*
CCOC(=O)C1=C(C)c2ccccc2OC1(CC)C(=O)OCC (stereo not drawn) | 6% | i | i | ? | 4% | ?
CCOc1ccccc1NC(=O)Cn1cc(C(=O)c2cccc(OC)c2)c(=O)c2ccc(C)nc21 | . | i | i | ? | . | ?
CCOc1ccc(CCNC(=O)COC(=O)COc2ccc(C(=O)CC)cc2)cc1OCC | 15% | i | i | 8% | 15% | -20%
CC(=O)Nc1cc2c(cc1[N+](=O)[O-])-c1ccccc1C2=NO | ? | i | ? | ? | 4% | -12%
COc1cccc(OC)c1C(=O)NC(C)C12CC3CC(CC(C3)C1)C2 (stereo not drawn) | -2% | i | i | ? | -1% | ?
COc1ccccc1NC(=O)c1ccc(-c2nc(COc3ccc(C)cc3)c(C)o2)cc1 | . | ? | i | 21µM* | . | 18µM*
c1ccc(N2CCN(c3ccccc3)C2c2cccnc2)cc1 | -1% | i | i | ? | -1% | ?
COC(=O)c1sc(S(=O)(=O)N2CCN(c3ccccc3F)CC2)c(C(=O)OC)c1C | -12% | i | i | 15µM* | 6% | ?
Fc1ccc(COc2cccc(CNCc3ccncc3)c2)cc1 | -16% | ? | ? | ? | 0% | 8.2µM*
CCN(CC)c1ccc(S(=O)(=O)N2CCOCC2)cc1NC(=O)COC(=O)/C=C/c1ccc(C)o1 | -17% | ? | i | 13µM* | -19% | 10µM*
CCCNC(=O)COc1coc(CN2CCN(c3cccc(Cl)c3)CC2)cc1=O | 0% | i | i | 3% | 4% | -30%
CCc1noc(-c2ccc(N3CCCCC3)c([N+](=O)[O-])c2)n1 | . | i | i | ? | . | 5%
Cc1nc2ccc(NC(=O)c3ccco3)cc2s1 | 14% | i | i | 3% | 9% | -3%
COc1ccc(OC)c(NC(=O)c2ccc(-c3nc(COc4ccccc4)c(C)o3)cc2)c1 | . | i | i | ? | . | 13µM*
Cc1cccc(/C=N\NC(=O)c2ccc(Cl)cc2)c1O | 3.3µM* | ? | ? | 4.6µM* | ? | ?
CCOc1ccc(C(=O)C2CCN(CC(=O)Nc3ccccc3N3CCOCC3)CC2)cc1 | ? | ? | i | 16µM* | ? | 18µM*
CCCCCNC(=O)C(c1ccc(OC)cc1)n1c(=O)c(-c2ccco2)nc2ccccc21 (stereo not drawn) | 15µM* | 18µM* | ? | 16µM* | 26µM* | 12µM*
CC1C2(C)OC(=N)C(C#N)(C(C)O2)C1(C#N)C#N (stereo not drawn) | 1% | i | i | -26% | 18% | -9%
CCN(c1ccccc1)S(=O)(=O)c1ccc(Cl)c(NC(=O)COC(=O)C2CC2C)c1 (stereo not drawn) | -7% | i | i | 6% | -1% | -12%
SMILES | HT1080 IDH1KD tx | KB-V1 MDR tox | KB-3-1 tox | DT40 TDP1 CPT | HT1080NT lethal | DT40 TDP1 no CPT
CC(=O)Nc1ccc(NC(=O)C(C)OC(=O)/C=C/c2cn(-c3ccccc3)nc2-c2cccnc2)cc1 (stereo not drawn) | ? | ? | ? | ? | ? | 21µM*
Cc1cccn2c(=S)[nH]nc12 | 5% | i | i | 4% | 2% | -3%
CC1CN(Cc2cccn2-c2cccnc2)Cc2cc(Cl)ccc2O1 (stereo not drawn) | . | . | . | -18%[9.04 µM] | . | 18µM*
COc1ccc(NC(=O)C(=O)NCCc2csc(-c3ccc(Cl)cc3)n2)cc1 | . | ? | i | -16% | . | -12%
CCCc1cc(=O)[nH]c(SCC(=O)NC2CCCc3ccccc32)n1 (stereo not drawn) | 10% | ? | i | 0% | 27% | 9%
COC(=O)c1[nH]c2cc(OC)c(OC)cc2c1NC(=O)c1cccc(OC)c1 | 9% | ? | i | ? | 8% | 21µM*
Cn1cnnc1SCC(=O)c1ccc2c(c1)NC(=O)CO2 | 6% | i | i | 19% | 4%[9.24 µM] | 14%

High-throughput results from PubChem.
